TDP1 cell noCPT: qHTS for Inhibitors of human tyrosyl-DNA phosphodiesterase 1 (TDP1): qHTS in cells in absence of CPT; DT40 Tdp1-/- hTDP1 cells, no CPT, ATP luminescence, 48 h; Potency, µM (doses to about 46.2 µM), actives largely listed as inhibitors; 420,000 tested, 15% active; note: nearly all actives have a fitted effect of over 55% in size
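Chicken DT40 Tdp1-/- cells stably complemented with human TDP1 were seeded at 400 cells/well with DMSO in place of 20 nM camptothecin. After compound pinning, cells grew at least 48 hr at 37 °C; viability read by CellTiter-Glo luminescence.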
IL-1B inflam inh: qHTS for Inhibitors of Inflammasome Signaling: IL-1-beta AlphaLISA Primary Screen; THP-1 LPS/ATP IL-1B secretion, AlphaLISA, 16 h; hits give low values; activity change, % at 57.5 µM; 360,000 tested, 4.7% active; AID 743279, 2014; in the data active = activity change below about -50%; inconclusive = mostly about -30% to -49%
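THP-1 cells pretreated 1 hr with compounds (up to 57.5 uM final), then stimulated with LPS (250 ng/mL final) plus ATP (1.25 mM final); secreted IL-1B measured by AlphaLISA after 16 hr, decreased signal indicating inhibition.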
TDP1 block: qHTS Assay for Inhibitors of Tyrosyl-DNA Phosphodiesterase (TDP1). 350,000 tested, 0.28% active. Tyrosyl-DNA phosphodiesterase 1 (Homo sapiens), Q9NUW8. Potency, µM (series often up to 130 µM), actives largely listed as inhibitors. recombinant TDP1, AlphaScreen DNA substrate cleavage; note: nearly all actives have a fitted effect of over 40% in size
Target sequence (Q9NUW8 whole entry, looked up): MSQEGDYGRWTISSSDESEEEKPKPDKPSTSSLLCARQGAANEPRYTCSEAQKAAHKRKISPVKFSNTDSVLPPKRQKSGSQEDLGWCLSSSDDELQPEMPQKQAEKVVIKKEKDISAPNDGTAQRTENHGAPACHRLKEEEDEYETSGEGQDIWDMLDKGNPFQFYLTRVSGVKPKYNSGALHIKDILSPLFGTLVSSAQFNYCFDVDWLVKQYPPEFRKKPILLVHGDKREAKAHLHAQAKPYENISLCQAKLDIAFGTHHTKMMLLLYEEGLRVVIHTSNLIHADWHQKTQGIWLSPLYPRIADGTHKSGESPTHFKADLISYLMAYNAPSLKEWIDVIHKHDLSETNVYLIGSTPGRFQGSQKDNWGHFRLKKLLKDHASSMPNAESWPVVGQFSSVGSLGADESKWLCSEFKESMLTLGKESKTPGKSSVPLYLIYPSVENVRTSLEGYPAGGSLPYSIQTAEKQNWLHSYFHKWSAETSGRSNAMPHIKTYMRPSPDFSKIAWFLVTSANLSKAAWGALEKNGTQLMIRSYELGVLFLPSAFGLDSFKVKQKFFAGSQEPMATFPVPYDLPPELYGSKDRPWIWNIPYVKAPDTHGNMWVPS
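Here, a 5' biotin and 3' phosphotyrosine-FITC DNA oligonucleotide reports Tdp1 activity: intact substrate bridges AlphaScreen beads, while cleavage leaves a 3' phosphate and drops signal. All incubations at room temperature.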
DT40 TDP1 CPT: qHTS for Inhibitors of human tyrosyl-DNA phosphodiesterase 1 (TDP1): qHTS in cells in presence of CPT | Potency, µM (doses to about 46.2 µM), actives largely listed as inhibitors | chicken DT40 Tdp1-/-;hTDP1 cells + 20 nM CPT, ATP luminescence, 48 h | 420,000 tested, 12% active; note: nearly all actives have a fitted effect of over 55% in size
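Chicken DT40 Tdp1-/- cells complemented with human TDP1, 400 cells/well, exposed to compounds plus 20 nM camptothecin for at least 48 h at 37 C; viability read as ATP content by CellTiter-Glo luminescence.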
HepG2 viability: qHTS for Inhibitors of TGF-b: Cytotox Counterscreen; HepG2 CAGA-GFP viability, ATP luminescence, 18 h; Potency, µM (series often up to 46.1 µM), actives largely listed as cytotoxic; 410,000 tested, 0.76% active; AID 588856, 2011
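CellTiter-Glo luminescence gave cytotoxicity after 18 hours at 37 degrees C. The cells were HepG2 CAGA-GFP in 1% FBS DMEM, stimulated with 500 pg/mL TGF-beta after compound addition. %Activity was normalised to no-cell wells (complete cell-killing) and DMSO (no toxicity), and curves were fitted and classified.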
TGFb inhibitor: qHTS for Inhibitors of TGF-b. HepG2 CAGA-GFP TGF-b/SMAD3 reporter, GFP fluorescence, 18 h; TGF-beta stimulated, 500 pg/mL final. Potency, µM (top dose mostly 46.1 µM), actives largely listed as inhibitors. 410,000 tested, 1.2% active. AID 588855, 2011; note: nearly all actives have a fitted effect of over 65% in size
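HEPG2 CAGA-GFP, 1000 cells/well; 2 h settle, 37 C; cpd via pin tool; TGF-b 500 pg/mL final; 18 h, 37 C; GFP imaging ex488/em500-530; %Activity normalised to -TGF-b and +DMSO controls; CRC fit, curve class.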
Numbers stand for hits; 0 = inactive; ? = inconclusive; - = no result shown; [ ] = dose if it differs, or a comment. Compounds with a hit are over-represented: about 19% of the library has one in this group of screens. Unless noted, calls come from the whole dose curve; as a rule, active = well fitted curve in the direction sought with a large enough effect; inconclusive = small, poorly fitted or top-dose-only effect, or another doubt; inactive = no such curve, though single readings can be large; an effect the other way counts as inactive or inconclusive.

SMILES | TDP1 cell noCPT | IL-1B inflam inh | TDP1 block | DT40 TDP1 CPT | HepG2 viability | TGFb inhibitor
O=C(CCN1C(=O)NC2(CCCC2)C1=O)Nc1cccc(S(=O)(=O)N2CCOCC2)c1 | 0 | 0 | 0 | 0 | 0 | 0
Cc1cc(CN2CCN(c3cccc(C)c3C)CC2)cs1 | 14.6µM | - | 0 | 23.1µM | 0 | ?
COc1ccc(C2C=C(c3ccccc3)Nc3nc(NS(=O)(=O)c4ccc(Cl)cc4)nn32)cc1 (stereo not drawn) | 16µM | - | 0 | ? | 0 | 0
Cc1ccc(Oc2nnc(-c3ccccc3)c3ccccc23)cc1 | ? | 0 | 0 | 21µM | 0 | 0
CC(=O)c1cccc(-c2ccc3c(c2)C(C)(Cc2ccccc2F)C(=O)N3)c1 (stereo not drawn) | 18.4µM | 0 | - | 25.9µM | 0 | 0
CC(=O)c1cccc(NC(=O)CSc2nnc3ccc(-c4ccc(Br)cc4)nn23)c1 | 0 | - | 0 | 0 | 0 | 0
COc1cccc(-c2nn(C)c3sc(C(=O)NCc4ccccn4)cc23)c1 | 0 | ? | 0 | ? | 0 | 0
CCOc1ccc(NC(=O)CSC2=Nc3ccccc3C3=NC(CCC(=O)NCc4ccccc4)C(=O)N23)cc1 (stereo not drawn) | 16µM | - | 0 | ? | 0 | 0
CCOP1(=O)C=C(Sc2ccc([N+](=O)[O-])cc2[N+](=O)[O-])C(C)(C)O1 (stereo not drawn) | 0 | 0 | - | 0 | 0 | 0
Cc1csc2c(N3CCN(C(=O)Nc4ccccc4)CC3)ncnc12 | 16µM | ? | 0 | 9.2µM | 0 | 0
CC1(C)CC(=O)c2c(O)cc(OCC(=O)Nc3ccc(CCO)cc3)cc2O1 | 21µM | 0 | - | 15µM | 0 | 0
COc1ccc(CCNC(=O)c2cn(C)c3ccc(S(=O)(=O)N4CCOCC4)cc3c2=O)cc1OC | 0 | ? | 0 | ? | 0 | 0
N#C/C(=C\c1cc([N+](=O)[O-])c(N2CCOCC2)cc1N1CCOCC1)c1nc2ccccc2[nH]1 | 23µM | ? | 0 | ? | 0 | 0
Cc1cc(N/N=C/c2cccc(Cl)c2)nc(-n2nc(C)cc2C)n1 | 0.82µM | 0 | - | 0.581µM | 0 | 0
Cc1ccc(S(=O)(=O)N2CCN(C(=O)c3c(C)nn(-c4ccccc4)c3Cl)CC2)cc1 | ? | -53.8 | 0 | ? | 0 | 0
CS(=O)(=O)Nc1cccc(NC(=O)C2Cc3c(-c4cccc(C(N)=O)c4)ccnc3O2)c1 (stereo not drawn) | 0 | 0 | - | 0 | 0 | 0
Cc1ccc(OCC(=O)Nc2ccc(N3CCN(S(C)(=O)=O)CC3)cc2)cc1C | 0 | 0 | 0 | 0 | 0 | 0
Cc1nc(SCC(=O)Nc2ccc(S(=O)(=O)N3CCOCC3)cc2)c2c(C)c(C)sc2n1 | ? | ? | 0 | 25.9µM | 0 | ?
Cc1c(C(=O)N2CCCC2)sc2ncnc(NCCN(C)C)c12 | 0 | - | - | 0 | - | -
OC1CCN(Cc2ccc3c(c2)CN(Cc2ccc(Oc4ncccn4)cc2)CCO3)CC1 | 0 | - | - | 0 | - | -
CC[N+](CC)(CC)c1ccc(/C=C/c2ccc3ccccc3n2)cc1 | 0.071µM | - | - | 0.089µM | 10µM | 6.3µM
CCOC(=O)[C@@H]1[C@H]2COc3cc(OC)ccc3[C@@H]2N2C(=O)N(c3ccc(Br)cc3)C(=O)[C@]12C | ? | 0 | - | 15µM | 0 | 0
C=C[C@@]1(C)CC(=O)[C@]2(O)[C@@]3(C)[C@H](O)CCC(C)(C)[C@@H]3[C@H](O)[C@H](OC(C)=O)[C@@]2(C)O1 | - | - | 0 | - | - | -
CCc1ccc(CNC(=O)c2ccc(NC(=O)N3CC(C)Sc4ccccc43)cc2)cc1 (stereo not drawn) | 9.2µM | - | 0 | 10.3µM | 0 | ?
Cc1nn(C)c(C)c1S(=O)(=O)N(CC(=O)Nc1ccc(F)cc1F)c1ccc(C(C)C)cc1 | ? | - | 0 | ? | 0 | ?
CCC(=O)N(Cc1ccco1)Cc1cc2cccc(C)c2n2nnnc12 | 0 | 0 | 0 | 0 | 0 | 0
Cc1ccc(/C=C2/SC(=S)N(CCC(=O)N3CCN(c4ccccc4)CC3)C2=O)cc1 | - | - | 0 | - | - | -

Bioassay records as filed in PubChem BioAssay.
